Our source for the AC50 and outcome values is PubChem BioAssay (EPA / NIEHS).

Molecules are shown by their SMILES. Active and inactive are the calls of the source. The calls were made as follows: active = hit-call score of the fitted dose curve at least 0.9, where 1 is the maximum; inactive = score below 0.9.

Assay [1] concerns the target CCAAT/enhancer-binding protein beta (Homo sapiens) (UniProt P17676). Kind of assay: ATG_C_EBP_CIS: Attagene CIS-FACTORIAL HepG2 Assay for human CCAAT/Enhancer Binding Protein (C/EBP) beta (AID 2282927). Conditions: HepG2 Attagene cis-factorial transcription factor reporter; actives raise or lower the signal. In short, it runs like this: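 HepG2, transient MRTU transfection, 24 h treatment. RT-PCR plus CE fluorescence; DMSO negative control, bidirectional fit.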

Assay [2] can be described thus: ATG_CMV_CIS: Attagene CIS-FACTORIAL HepG2 Assay for human CMV (Internal Marker) (AID 2282928).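 Also: endpoint acts as a background internal control marker rather than a target.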 The conditions noted are these: HepG2 CMV promoter reporter, transcription factor profiling; actives raise or lower the signal. In a few lines:
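CMV internal-marker background readout in transiently transfected HepG2 cells bearing cis-regulated reporter units. Reporter mRNA is measured 24 h after dosing by RT-PCR and capillary electrophoresis, with bidirectional fitting against DMSO.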

The nature of assay [3]: ATG_DR4_LXR_CIS: Attagene CIS-FACTORIAL HepG2 Assay for human Liver X Receptor (LXR), DR4 submotif (AID 2282929). Conditions: HepG2 Attagene DR4 cis-reporter, mRNA transcription; actives raise or lower the signal. In a few lines: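 HepG2, transient MRTU transfection, cis-element (DR4) promoter; 24 h compound exposure; total RNA → oligo(dT) RT → PCR → 6-FAM primer extension → HpaI cut → CE. Gain/loss vs DMSO, bidirectional fit.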

Assay [4] can be described thus: ATG_AP_1_CIS: Attagene CIS-FACTORIAL HepG2 Assay for human Activator Protein 1 (AP-1) (AID 2282931). Conditions: HepG2 Attagene cis-factorial AP-1 reporter mRNA; actives raise or lower the signal. In short, it runs like this:
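Transient MRTU transfection of HepG2 → 24 h chemical treatment → RNA isolation, RT-PCR, 6-FAM labelling, HpaI digest → capillary electrophoresis. Fit: bidirectional, DMSO negative control.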

Assay [5] is described as follows: ATG_BRE_CIS: Attagene CIS-FACTORIAL HepG2 Assay for human Bone Morphogenetic Protein (BMP) Response Element (BRE) (AID 2282933). Conditions: HepG2 BMP response element reporter, Attagene transcription factor profiling; actives raise or lower the signal. In short, it runs like this:
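After a 24 h chemical treatment, transiently transfected HepG2 cells were lysed for RNA; reporter transcripts were quantified by fluorescent RT-PCR and capillary electrophoresis, normalised to DMSO.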

Assay [6] deals with Retinoic acid receptor alpha (Homo sapiens) (UniProt P10276). As to the kind of experiment: ATG_DR5_RAR_CIS: Attagene CIS-FACTORIAL HepG2 Assay for human Retinoic Acid Receptor Alpha (RARE), DR5 submotif (AID 2282934).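 As to AC50: reporter responds to endogenous RAR alpha beta and gamma in HepG2 not RARA alone.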 Conditions: HepG2 Attagene cis-factorial RARE DR5 reporter, mRNA; actives raise or lower the signal. In short, it runs like this: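 After 24 h of chemical exposure, transiently transfected HepG2 cells were lysed for total RNA; the DR5-regulated reporter transcript was quantified via RT-PCR and capillary electrophoresis, with activity fitted bidirectionally against DMSO.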
Retinoic acid receptor alpha (Homo sapiens), sequence (P10276 whole entry, looked up): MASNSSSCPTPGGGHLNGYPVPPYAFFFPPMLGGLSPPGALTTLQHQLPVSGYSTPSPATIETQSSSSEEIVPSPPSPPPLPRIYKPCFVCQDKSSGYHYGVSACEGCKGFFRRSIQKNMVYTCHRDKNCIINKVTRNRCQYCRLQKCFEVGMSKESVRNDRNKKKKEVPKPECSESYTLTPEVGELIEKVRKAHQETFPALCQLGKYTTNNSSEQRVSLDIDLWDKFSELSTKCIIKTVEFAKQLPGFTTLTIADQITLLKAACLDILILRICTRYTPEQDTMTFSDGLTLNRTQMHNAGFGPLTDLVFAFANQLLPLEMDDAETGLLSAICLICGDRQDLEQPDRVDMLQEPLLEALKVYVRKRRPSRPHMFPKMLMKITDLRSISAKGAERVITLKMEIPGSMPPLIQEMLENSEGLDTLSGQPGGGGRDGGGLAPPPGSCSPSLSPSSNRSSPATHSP

Assay [7] deals with Transcription factor E2F1 (Homo sapiens) (UniProt Q01094). Kind of assay: ATG_E2F_CIS: Attagene CIS-FACTORIAL HepG2 Assay for human E2F Transcription Factor 1 (AID 2282935). Conditions: HepG2 Attagene cis-reporter, E2F reporter RNA transcripts; actives raise or lower the signal. In short, it runs like this: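 Endogenous E2F1 activity read through cis-promoter reporter units transfected into HepG2. After 24 h compound treatment, reporter mRNA measured by RT-PCR, HpaI digestion and capillary electrophoresis. Bidirectional fit versus DMSO.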
Transcription factor E2F1 (Homo sapiens), sequence (Q01094 whole entry, looked up): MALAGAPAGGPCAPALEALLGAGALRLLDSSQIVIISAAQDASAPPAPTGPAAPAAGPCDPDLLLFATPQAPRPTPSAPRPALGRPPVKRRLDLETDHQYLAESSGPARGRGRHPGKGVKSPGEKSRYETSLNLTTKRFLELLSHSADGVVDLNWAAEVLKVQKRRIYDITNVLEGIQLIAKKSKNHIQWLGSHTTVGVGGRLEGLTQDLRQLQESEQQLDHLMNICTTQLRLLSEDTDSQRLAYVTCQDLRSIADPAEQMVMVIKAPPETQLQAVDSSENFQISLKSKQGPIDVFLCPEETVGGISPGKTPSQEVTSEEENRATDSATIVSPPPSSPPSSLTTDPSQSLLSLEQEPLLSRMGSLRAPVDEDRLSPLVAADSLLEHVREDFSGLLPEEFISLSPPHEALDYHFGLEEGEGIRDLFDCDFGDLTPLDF

Assay [8] is described as follows: ATG_E_Box_CIS: Attagene CIS-FACTORIAL HepG2 Assay for human Enhancer Box (E-box) (AID 2282936). Conditions: HepG2 E-box cis-reporter transcription, actives raise or lower the signal. In short, it runs like this: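 HepG2 cells transiently transfected with multiplexed cis-element reporter units, dosed 24 h; reporter mRNA quantified by RT-PCR, 6-FAM labelling, HpaI digestion and capillary electrophoresis. E-box (USF1) signal fitted bidirectionally vs DMSO.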

Assay [9] can be described thus: ATG_M_61_CIS: Attagene CIS-FACTORIAL HepG2 Assay for M61 Transcription Factor (Internal Marker) (AID 2282937). Conditions: HepG2 Attagene CIS-FACTORIAL M61 internal marker reporter; actives raise or lower the signal. In a few lines:
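Human liver HepG2, transient MRTU transfection (cis promoter elements), 24 h compound. Total RNA → oligo(dT) RT → PCR → FAM label → HpaI → CE. Internal background marker; bidirectional fitting, DMSO = baseline.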

The nature of assay [10]: ATG_EGR_CIS: Attagene CIS-FACTORIAL HepG2 Assay for human Early Growth Response 1 (EGR1) (AID 2282938). The conditions noted are these: HepG2 Attagene CIS-FACTORIAL EGR reporter mRNA; actives raise or lower the signal. In a few lines: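 Transient transfection of human HepG2 with multiple cis-regulated reporter units, chemical exposure 24 h, total RNA isolated. Reverse transcription, PCR, fluorescent labelling and capillary electrophoresis quantify reporter transcripts; activity fitted bidirectionally against DMSO.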

Assay [11] in a line: ATG_M_19_CIS: Attagene CIS-FACTORIAL HepG2 Assay for M19 Transcription Factor (Internal Marker) (AID 2282939). The conditions noted are these: HepG2 Attagene CIS-FACTORIAL M19 internal marker reporter; actives raise or lower the signal. In a few lines: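 In this multiplexed cell assay, transiently transfected HepG2 reporter units report endogenous transcription-factor activity; after 24 hours of treatment, labelled reporter cDNA fragments are quantified by capillary electrophoresis and fitted bidirectionally against DMSO.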

The nature of assay [12]: ATG_ERE_CIS: Attagene CIS-FACTORIAL HepG2 Assay for Estrogen Response Element (ERE) (AID 2282940). The conditions noted are these: HepG2 ERE cis-reporter, Attagene RNA transcript; actives raise or lower the signal. In short, it runs like this:
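Measuring endogenous transcription factor output, the assay doses transfected HepG2 cells for 24 hours and quantifies reporter transcripts by fluorescent RT-PCR and capillary electrophoresis, with DMSO as baseline.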

Assay [13] in a line: ATG_Ets_CIS: Attagene CIS-FACTORIAL HepG2 Assay for human Erythroblast Transformation Specific (ETS) (AID 2282941). The conditions noted are these: HepG2 ETS cis-reporter transcription, actives raise or lower the signal. In a few lines: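 HepG2 cells transfected with multiple cis-regulated reporter units measuring endogenous ETS-driven transcription, 24 h after dosing. Reporter mRNA quantified by RT-PCR with capillary electrophoresis; bidirectional fit relative to DMSO.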

Assay [14] deals with Hepatocyte nuclear factor 3-beta (Homo sapiens) (UniProt Q9Y261). As to the kind of experiment: ATG_FoxA2_CIS: Attagene CIS-FACTORIAL HepG2 Assay for human Forkhead box A2 (FOXA2) (AID 2282942). Conditions: HepG2 cis-reporter transcription factor activity, 24 h; actives raise or lower the signal. In short, it runs like this:
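Transient MRTU transfection of HepG2 liver cells; 24 h treatment; total RNA → oligo(dT) RT → PCR → FAM primer extension → HpaI cut → CE. Bidirectional fit vs DMSO.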

A short description of assay [15]: ATG_FoxO_CIS: Attagene CIS-FACTORIAL HepG2 Assay for human Forkhead box O (FoxO) (AID 2282943). The conditions noted are these: HepG2 Attagene cis-reporter, FoxO element, mRNA; actives raise or lower the signal. In short, it runs like this:
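Transfected HepG2 reporter cells exposed to test chemical for 24 h; reporter RNA measured by reverse transcription, PCR and fluorescent capillary electrophoresis; curves fitted for increases and decreases against DMSO.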

The nature of assay [16]: ATG_GATA_CIS: Attagene CIS-FACTORIAL HepG2 Assay for human GATA Binding Protein (AID 2282944). Conditions: HepG2 GATA cis-element reporter, Attagene multiplex mRNA; actives raise or lower the signal. In a few lines:
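Measures endogenous transcription factor-driven reporter mRNA in HepG2 cells transiently carrying cis-regulated constructs. 24 h dosing; RNA via oligo(dT) reverse transcription, PCR, HpaI digestion, capillary electrophoresis; fitted relative to DMSO.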

A short description of assay [17]: ATG_GLI_CIS: Attagene CIS-FACTORIAL HepG2 Assay for human Zinc Finger Protein GLI1 (AID 2282945). Conditions: HepG2, Attagene cis-factorial reporter mRNA, GLI element; actives raise or lower the signal. In a few lines:
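Transiently transfected HepG2 cells report endogenous transcription factor activity via cis-element-driven reporter units. After 24 h compound exposure, reporter mRNA was measured by RT-PCR with capillary electrophoresis; bidirectional fitting against DMSO baseline.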

Assay [18] concerns the target Bile acid receptor (Homo sapiens) (UniProt Q96RI1). Kind of assay: ATG_IR1_CIS: Attagene CIS-FACTORIAL HepG2 Assay for human Nuclear Receptor Subfamily 1 Group H Member 4 (NR1H4), IR1 submotif (AID 2282946). The conditions noted are these: IR1 reporter transcription, actives raise or lower the signal. In short, it runs like this: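 HepG2 cells transiently transfected with multiple cis-promoter-driven reporter units to measure endogenous transcription factor activity; 24 h exposure. Reporter mRNA read by RT-PCR, FAM labelling, HpaI digestion and capillary electrophoresis. Bidirectional fit versus DMSO.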

Assay [19] can be described thus: ATG_AP_2_CIS: Attagene CIS-FACTORIAL HepG2 Assay for human Activator Protein 2 (AP-2) (AID 2282932). Conditions: HepG2 AP-2 cis-reporter, Attagene transcription factor profiling; actives raise or lower the signal. In short, it runs like this: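 HepG2 cells transiently transfected with cis-element reporter units and exposed for 24 h. Reporter mRNA measured by RT-PCR, FAM labelling, HpaI digestion and capillary electrophoresis. Changes in either direction fitted relative to DMSO.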

CCAAT/enhancer-binding protein beta (Homo sapiens), sequence (P17676 whole entry, looked up): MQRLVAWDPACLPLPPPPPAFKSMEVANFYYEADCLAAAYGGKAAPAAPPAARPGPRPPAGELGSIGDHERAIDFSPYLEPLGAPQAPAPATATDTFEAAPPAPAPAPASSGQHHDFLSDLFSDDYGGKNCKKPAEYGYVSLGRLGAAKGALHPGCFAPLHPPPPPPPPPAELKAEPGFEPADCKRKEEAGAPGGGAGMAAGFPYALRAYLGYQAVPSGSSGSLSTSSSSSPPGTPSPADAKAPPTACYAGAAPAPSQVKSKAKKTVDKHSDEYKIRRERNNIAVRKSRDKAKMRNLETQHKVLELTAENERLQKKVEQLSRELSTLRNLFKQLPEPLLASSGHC
Hepatocyte nuclear factor 3-beta (Homo sapiens), sequence (Q9Y261 whole entry, looked up): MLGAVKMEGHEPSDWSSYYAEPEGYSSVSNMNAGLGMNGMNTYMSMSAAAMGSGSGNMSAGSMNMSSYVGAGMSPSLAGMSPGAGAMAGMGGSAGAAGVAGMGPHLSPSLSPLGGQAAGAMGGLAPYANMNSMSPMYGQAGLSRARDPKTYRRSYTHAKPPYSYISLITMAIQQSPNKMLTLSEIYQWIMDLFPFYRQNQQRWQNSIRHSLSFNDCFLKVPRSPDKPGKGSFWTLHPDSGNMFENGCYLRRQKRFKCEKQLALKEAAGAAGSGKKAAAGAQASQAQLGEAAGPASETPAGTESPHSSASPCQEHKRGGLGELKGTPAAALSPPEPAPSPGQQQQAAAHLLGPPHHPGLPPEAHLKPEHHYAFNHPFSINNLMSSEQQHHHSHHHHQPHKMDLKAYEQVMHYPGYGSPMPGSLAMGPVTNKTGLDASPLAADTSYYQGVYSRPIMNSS
Bile acid receptor (Homo sapiens), sequence (Q96RI1 whole entry, looked up): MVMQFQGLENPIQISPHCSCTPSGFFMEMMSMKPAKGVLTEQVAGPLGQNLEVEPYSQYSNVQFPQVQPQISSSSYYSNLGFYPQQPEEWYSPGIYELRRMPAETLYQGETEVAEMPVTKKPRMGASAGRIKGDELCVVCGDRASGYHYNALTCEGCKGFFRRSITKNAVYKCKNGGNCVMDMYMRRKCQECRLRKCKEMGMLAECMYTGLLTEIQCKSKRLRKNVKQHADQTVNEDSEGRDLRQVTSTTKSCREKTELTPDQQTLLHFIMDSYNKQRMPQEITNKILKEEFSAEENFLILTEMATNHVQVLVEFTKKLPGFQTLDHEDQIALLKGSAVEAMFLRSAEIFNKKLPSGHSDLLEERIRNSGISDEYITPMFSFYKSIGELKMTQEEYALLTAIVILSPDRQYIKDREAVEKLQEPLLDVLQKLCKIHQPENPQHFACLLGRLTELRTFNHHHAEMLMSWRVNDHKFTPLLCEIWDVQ

In general, AC50 refers to the concentration giving half of the maximal activity seen. Take `Cc1nn(C)c(Oc2ccccc2)c1C=NOCc1ccc(C(=O)OC(C)(C)C)cc1`: the AC50 in assay [1] is 50.5 nM (active); in [2], 21.8 nM (active); in assay [4], 25.2 nM (active); in assay [5] it was 40.9 nM (active); in assay [6], 30.3 nM (active); in assay [10] it was 934 nM (active). Further, the molecule was called inactive in assay [3], in assay [7], in [8], in assay [9], in assay [11] and in assay [12]. For the same molecule, the molecule was classed as inactive in assay [13], in assay [14], in assay [15], in assay [16], in assay [17] and in [18].

For the molecule `CCOC(=O)C(C)Oc1ccc(Oc2nc3ccc(Cl)cc3o2)cc1` (stereo not drawn), the outcome in [1], in assay [2], in assay [3], in [4], in assay [19] and in assay [5] was inactive. Besides, the molecule was called inactive in assay [6], in assay [7], in [8], in assay [9], in assay [10] and in assay [11]. Besides, the molecule was classed as inactive in [13], in [14], in assay [15], in [16], in assay [17] and in assay [18].

Turning to `C#C[C@]1(O)CC[C@H]2[C@@H]3CCC4=CC(=O)CC[C@@H]4[C@H]3CC[C@@]21CC`, the outcome in assay [1], in [2], in assay [3], in [4], in [5] and in [7] was inactive. Besides, the result in assay [8], in assay [9], in assay [10], in assay [11], in [13] and in assay [14] was inactive. Further, the molecule was called inactive in assay [15], in assay [16] and in [17].

In the case of `COC(=O)c1ccccc1S(=O)(=O)NC(=O)Nc1nc(OC(F)F)cc(OC(F)F)n1`, the result in assay [1], in assay [2], in assay [3], in [4], in assay [5] and in [6] was inactive. Moreover, the call in assay [7], in [8], in assay [9], in assay [10], in assay [11] and in assay [12] was inactive. Moreover, the molecule was called inactive in [13], in assay [14], in assay [15], in assay [16], in assay [17] and in assay [18].

On to `CCN(CC)C(=O)c1cccc(C)c1`, for which the result in assay [1], in assay [2], in assay [3], in assay [4], in [19] and in assay [5] was inactive. The result in assay [6], in assay [7], in assay [8], in assay [9], in assay [10] and in [11] was inactive. Further, the outcome in [12], in assay [13], in assay [14], in [15], in assay [16] and in assay [17] was inactive. Moreover, the outcome in assay [18] was inactive.
